In PubChem BioAssay (NCI):
About 83,000 compounds went through this panel and 20% of them were active in at least one assay; those are over-represented in the sample as a whole.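 Plates (96-well) were seeded with cells, treated with compound at one concentration, and incubated for 48 hours before percent growth was determined.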 Unmarked numbers belong to inactive results. Calls of active or inactive are those of the source. Rule for the calls: active = growth percent below 10; inactive = the rest.

How the values were obtained:
Assay in all cases: NCI-60 one-dose screen, 48 h (100 = growth as untreated, 0 = no growth, -100 = all killed)
Details in all cases: 10 µM unless noted
HCT-15 colon = system: HCT-15 colon
HT29 colon = system: HT29 colon
SNB-75 CNS = system: SNB-75 CNS
SNB-19 CNS = system: SNB-19 CNS
U251 CNS = system: U251 CNS
PC-3 prostate = system: PC-3 prostate
SK-MEL-5 melanoma = system: SK-MEL-5 melanoma
UACC-62 melanoma = system: UACC-62 melanoma
LOX IMVI melanoma = system: LOX IMVI melanoma
SK-MEL-28 melanoma = system: SK-MEL-28 melanoma
SK-MEL-2 melanoma = system: SK-MEL-2 melanoma
EKVX NSCLC = system: EKVX NSCLC
SN12C renal = system: SN12C renal
UO-31 renal = system: UO-31 renal
TK-10 renal = system: TK-10 renal
A498 renal = system: A498 renal
CCRF-CEM leukemia = system: CCRF-CEM leukemia
MOLT-4 leukemia = system: MOLT-4 leukemia

Row | SMILES | growth (HCT-15 colon) | growth (HT29 colon) | growth (SNB-75 CNS) | growth (SNB-19 CNS) [%] | growth (U251 CNS) | growth (PC-3 prostate) [%] | growth (SK-MEL-5 melanoma) [%] | growth (UACC-62 melanoma) | growth (LOX IMVI melanoma) | growth (SK-MEL-28 melanoma) | growth (SK-MEL-2 melanoma) [%] | growth (EKVX NSCLC) [%] | growth (SN12C renal) [%] | growth (UO-31 renal) [%] | growth (TK-10 renal) [%] | growth (A498 renal) [%] | growth (CCRF-CEM leukemia) | growth (MOLT-4 leukemia)
1 | COc1ccccc1NC(=O)COc1ccc(/C=C2/Oc3cc4occc4c(OC)c3C2=O)cc1OC | 104% | 113% | 114% | 105 | 102% | 92.2 | 86.3 | 91.6% | 98.8% | 111% | 108 | 99.2 | 104 | 99.9 | 119 | 99 | 69.9% | 83.4%
2 | CCCCCCCCCCCCCCCCNc1ccccc1 | 103% | 87.1% | 107% | 108 | 86.2% | 82 | 104 | 98.8% | 101% | 113% | 90 | 106 | 70.7 | 57.9 | 90.9 | 114 | 44.4% | 43.1%
3 | O=C(/C=C/c1ccccc1)Oc1ccc(/C=C/c2cc(OC(=O)/C=C/c3ccccc3)cc(OC(=O)/C=C/c3ccccc3)c2)cc1 | 103% | 90.1% | 80.5% | 96.2 | 94.9% | 87.5 | 107 | 103% | 98.4% | 107% | 105 | 99.1 | 106 | 82.9 | 87 | 91.3 | 91.1% | 86.8%
4 | CC(=O)Oc1ccc(C(OC(C)=O)OC(C)=O)cc1 | 102% | 99.8% | 106% | 104 | 106% | 104 | 105 | 101% | 99.2% | 107% | 104 | 94.1 | 102 | 89.8 | 98.8 | 92.3 | 94.5% | 91.1%
5 | NC(=NCCCOc1ccc(F)cc1)Nc1ccc(Cl)c(Cl)c1 | 75.6% | 31.7% | 57.8% | 77 | 69.8% | 63.9 | 51.4 | 78.6% | 55.9% | 94.3% | 95.9 | 74.9 | 66 | 51.6 | 69 | 60.9 | 60.4% | 36.1%
6 | Cc1nc(-c2ccc(Cl)cc2)ccc1NC(=O)Nc1cccc(C(F)(F)F)c1 | 82.1% | 75.7% | 92.8% | 108 | 76.7% | 80.5 | 95.3 | 95.6% | 92.9% | 110% | 95.4 | 101 | 93.7 | 90.8 | 90.7 | 95.2 | 78.6% | 88.2%
7 | COC(=O)c1ccc(NC(N)=NCC(C)(C)COc2ccc(C(F)(F)F)cc2)nc1 | 18.1% | 9.44% (active) | 86.8% | 68.8 | 40.1% | 50.9 | 23.2 | 65.5% | 16.5% | 90.1% | 79.9 | 45.5 | 51.3 | 41.1 | 53.9 | 74.2 | 15.7% | 9.32% (active)
8 | CC(=O)n1cc(/C=C2\N=C(c3ccc(Cl)cc3)N(c3ccc(S(=O)(=O)Nc4nccs4)cc3)C2=O)c2ccccc21 | 95% | 103% | 92.2% | 67.7 | 56.2% | 72.6 | 80.1 | 84.1% | 93.2% | 82.2% | 89.2 | 85.7 | 74.3 | 70.4 | 117 | 74.9 | 47.8% | 51.1%
9 | O=C(O)c1ccc(-n2cc(/C=N/Nc3ccc(Cl)cc3)c(-c3ccc(F)c(F)c3)n2)cc1 | 52.1% | 93.4% | 89.6% | 86.6 | 81.1% | 60.2 | 72.3 | 39.1% | 44.2% | 73.6% | 75.5 | 59.7 | 93.2 | 46 | 94.1 | 49.9 | 32.3% | 37.6%
10 | CN(C)CCCOc1c(Br)cc(/C=C/C(=O)N(C)CCc2cc(Br)c(OCCCN(C)C)c(Br)c2)cc1Br | 9.92% (active) | -19.1% (active) | 73.3% | 48.6 | 7.24% (active) | 65.1 | 64.4 | -26.5% (active) | -23.1% (active) | -49.4% (active) | 89.3 | 78.7 | 72.8 | 65.7 | 106 | 60.5 | 4.13% (active) | -1.09% (active)
11 | O=C(CSc1nnc(-c2ccc(Cl)cc2)o1)Nc1ccc(C(=O)/C=C/c2ccccc2)cc1 | 96.7% | 98% | 90.4% | 86.9 | 99.3% | 99.4 | 98 | 85.6% | 85.3% | 105% | 92.9 | 98 | 95.5 | 80.1 | 93.7 | 95.7 | 86.1% | 93.1%
12 | CCn1c(C)nc([N+](=O)[O-])c1Sc1nc(N)nc2nc[nH]c12 | 40.7% | 29.3% | 44.7% | 95.1 | 55.1% | 52.7 | 59.2 | 1.74% (active) | 7.51% (active) | 81.3% | 40.5 | 38.9 | 33 | 37.5 | 34.5 | 57 | 11.8% | 14.3%
13 | Cc1cc(N2CCOCC2)nc(N(CCNc2ccnc3cc(Cl)ccc23)Cc2ccco2)n1 | 35.8% | 3.4% (active) | 59.5% | 41.5 | 6.13% (active) | 46.7 | 39.7 | 26% | 18.1% | 52.4% | 23.3 | 56.7 | 47.5 | 24.3 | 10.9 | 50.9 | -11.3% (active) | 5.1% (active)
14 | CC(C)CNCC(=O)Nc1ccc(Cc2ccc(NC(=O)CNCC(C)C)cc2)cc1 | 50.2% | 15.8% | 65.7% | 72.6 | 50.5% | 25.8 | 40.3 | 64.6% | 60.4% | 80.4% | 87.6 | 67.9 | 49.7 | 38.4 | 84.8 | 47.2 | 26.4% | 23.1%
15 | COc1ccc2c(c1)OC(N(C(C)=O)C(C)=O)=C(C#N)C2c1ccc(F)cc1 (stereo unspecified) | 24.9% | 8.69% (active) | 8.71% (active) | 28.6 | 30.8% | 21.9 | 18.9 | 34.5% | 47.7% | 64.4% | 25.1 | 47.9 | 51.5 | 45.8 | 71.2 | 12.8 | 10.9% | 28.7%
16 | O=C(NNC(=O)c1ccc([N+](=O)[O-])cc1)c1ccc([N+](=O)[O-])cc1 | 97% | 101% | 84.5% | 109 | 104% | 102 | 99.8 | 99.9% | 97.2% | 109% | 107 | 93.7 | 112 | 95.4 | 96.1 | 90.5 | 91.6% | 100%
17 | Cc1cn(C2CC(F)C(CO)O2)c(=O)[nH]c1=O (stereo unspecified) | 107% | 98.9% | 81.8% | 90.1 | 96.7% | 93.8 | 74.4 | 81.1% | 97.7% | 105% | 115 | 89.1 | 94.8 | 77.6 | 91.9 | 112 | 80.7% | 57%
